Screens from PubChem BioAssay.
RE007 growth inh – qHTS Assay for Inhibitors of the HIV-1 protein Vpr. S. pombe RE007 Vpr strain, BacTiter-Glo ATP luminescence, 24 h. Potency, µM (doses to about 92.2 µM), for the others: at the top dose activity change, negative = less growth, hits mostly inhibitors. 360,000 tested, 0.21% active; active = well fitted falling curve with a large enough effect; inconclusive = small, poorly fitted or top-dose-only effect; inactive = no such curve, though single readings can be large or run the other way; also: % is scaled to controls: 0 for no effect and ±100 for the full control effect; nearly all actives have a fitted effect of over 50% in size
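Fission yeast strain RE007, carrying one chromosomally integrated HIV-1 vpr copy, was seeded at OD 0.01 in PMG+AL medium with 23 nL pinned compound. After 24 h at 30 °C and 99% humidity, viability was read by BacTiter-Glo luminescence.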
LmPK inhibitor – qHTS Assay for Inhibitors of Leishmania Mexicana Pyruvate Kinase (LmPK); Potency, µM (top dose mostly 57.5 µM), inactives show at the highest dose activity change, negative = inhibition, actives largely listed as inhibitors; Q27686; 290,000 tested, 0.37% active; AID 1721, 2009; purified LmPK, Kinase-Glo ATP luminescence, 1 h; also: % is scaled to controls: 0 for no effect and ±100 for the full control effect
Target sequence (Q27686 whole entry, looked up): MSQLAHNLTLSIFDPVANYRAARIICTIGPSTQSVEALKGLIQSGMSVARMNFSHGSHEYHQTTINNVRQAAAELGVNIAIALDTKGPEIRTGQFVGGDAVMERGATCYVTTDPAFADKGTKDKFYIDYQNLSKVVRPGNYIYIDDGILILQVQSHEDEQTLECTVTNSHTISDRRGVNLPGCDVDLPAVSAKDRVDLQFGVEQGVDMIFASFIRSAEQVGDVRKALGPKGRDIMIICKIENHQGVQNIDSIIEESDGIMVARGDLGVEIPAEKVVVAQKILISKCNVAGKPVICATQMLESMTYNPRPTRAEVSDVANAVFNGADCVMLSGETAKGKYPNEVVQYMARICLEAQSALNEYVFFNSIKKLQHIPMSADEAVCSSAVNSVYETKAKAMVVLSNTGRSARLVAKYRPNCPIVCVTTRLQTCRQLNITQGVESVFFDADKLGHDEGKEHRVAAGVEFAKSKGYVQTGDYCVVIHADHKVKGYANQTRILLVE
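Pyruvate kinase activity monitored as ATP production (luciferase luminescence). Conditions: 0.1 nM enzyme, 0.5 mM PEP, 0.1 mM ADP, 1 h, RT; normalized against uninhibited and no-enzyme wells.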
Sm TGR inh – qHTS Assay for the Inhibitors of Schistosoma Mansoni Peroxiredoxins. Schistosoma mansoni thioredoxin glutathione reductase (TGR), Q962Y6. purified TGR, DTNB reduction, TNB absorbance 405 nm. Potency, µM (highest dose often 114 µM), for inactives: at the highest dose activity change, negative = inhibition, hits mostly inhibitors. 360,000 tested, 3% active. AID 485364, 2010; also: % is scaled to controls: 0 for no effect and ±100 for the full control effect; nearly all actives have a fitted effect of over 60% in size
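Kinetic colorimetric format: TGR-catalysed, NADPH-driven DTNB reduction monitored via TNB absorbance. Enzyme dispensed at 20 nM; compound exposure 15 min at room temperature before reaction start.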
NS1 function inh – qHTS Assay for Inhibitors of Influenza NS1 Protein Function. Potency, µM (series often up to 46.1 µM), without a hit: top-dose activity, positive = more growth. AID 2326, 2010. 270,000 tested, 0.4% active; calls by dose curve; also: actives are rising curves; nearly all actives have a fitted effect of over 50% in size
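Compounds were scored for reversing the slow growth caused by influenza A NS1 in S. cerevisiae, measured by optical density at 600 nm. Assay medium contained 2% galactose at pH 6.0; NS1-free yeast of the same strain were the positive control.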
Giardia FBPA inh – qHTS Assay for Inhibitors of Fructose-1,6-bisphosphate Aldolase from Giardia Lamblia | A8B2U2 | purified Giardia FBPA | Potency, µM (series often up to 59.6 µM), for the others: top-dose activity, negative = inhibition, most hits filed as inhibitors | 290,000 tested, 0.71% active | AID 2451, 2010; also: % is scaled to controls: 0 for no effect and ±100 for the full control effect; nearly all actives have a fitted effect of over 55% in size
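Giardia FBPA (40 nM reagent) was preincubated 10 min at RT with compound (up to 57.5 uM final), then substrate plus GAPDH/TPI/NAD/arsenate coupling system with diaphorase/resazurin was added; resorufin fluorescence (525/598 nm) was read after 20 min.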
Tb PYK inh – qHTS of Trypanosoma Brucei Inhibitors; pyruvate kinase (Trypanosoma brucei), Q57TT1; Potency, µM (highest dose often 76.8 µM), without a hit: top-dose activity, negative = inhibition, usual class: inhibitors; 410,000 tested, 0.12% active; TbPYK enzyme, Kinase-Glo Plus ATP luminescence, 45 min; AID 624173, 2012; also: % is scaled to controls: 0 for no effect and ±100 for the full control effect; nearly all actives have a fitted effect of over 50% in size
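Screened from lowest to highest concentration, compounds were pinned into TbPYK/substrate mixtures, and ADP (130 uM final) was added. Plates sat at room temperature for 45 min prior to Kinase-Glo Plus detection by luminescence.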
Active calls of the source: *; u = inconclusive; x = no result given; [ ] = dose if it differs, or a comment. In the library only some 3.5% were active in any assay of this set; here they are far more common. Unless noted, calls follow the shape of the dose curve; as a rule, active = well fitted curve in the direction sought with a large enough effect; inconclusive = small, poorly fitted or top-dose-only effect, or another doubt; inactive = no such curve, though single readings can be large; an effect the other way counts as inactive or inconclusive. Potency is read from the fitted curve at half-maximal effect.

SMILES | RE007 growth inh | LmPK inhibitor | Sm TGR inh | NS1 function inh | Giardia FBPA inh | Tb PYK inh
CCOc1ccc(CCNC(=O)NCc2noc3ccc(C)cc23)cc1 | x | x | 1% | x | x | -1%
O=C(O)CCc1nc2ccccc2n(CCc2ccccc2)c1=O | 10% | -1% | 40µM* | -2% | 19% | 0%
CCC(C)(C)n1nnnc1C(c1cc2ccc(OC)cc2[nH]c1=O)N1CCc2ccccc21 (stereo not drawn) | 18% | 2% | 35µM* | u | 4% | u
COc1ccccc1NC(=O)C1=C(C)Nc2c(C(=O)Nc3cccc(C)c3)cnn2C1c1ccccc1Cl (stereo not drawn) | x | x | 11% | x | x | 7%
CCOc1ccc(OCC)c(C2C(C#N)=C(N)N(c3cccnc3)C3=C2C(=O)CC(C)(C)C3)c1 (stereo not drawn) | -2% | -2% | 22µM* | -3% | -26% | 0%
CCCSc1nn2c(=O)c3ccccc3nc2s1 | u | 14µM* | -20% | -59% | 1% | 7%
O=S(=O)(NCC(c1ccco1)S(=O)(=O)c1cccs1)c1ccccc1 (stereo not drawn) | x | x | 0.2µM* | x | x | 1%
O=C(Cc1ccccc1)N(Cc1cccnc1)c1nc2c(F)cccc2s1 | x | x | 4% | x | x | -4%[15.4 µM]
CC1(C)Cc2nc3sc4c(SCC(=O)NCc5ccco5)ncnc4c3cc2CO1 | -13% | -2% | 13µM* | 15% | -1% | -7%
O=[N+]([O-])c1ccc(S(=O)(=O)Nc2ccc(-c3ccccc3)cc2)cc1 | 35µM* | x | x | x | x | -3%
Oc1ccc2ccccc2c1CN1CC=C(c2ccccc2)CC1 | -17% | 5% | 22µM* | x | -1% | -5%
COc1ccc(-c2cc(-c3ccc(OC)cc3)[nH]n2)cc1 | -24% | 16% | 9%[11.4 µM] | -61% | -7% | 1%
COc1cccc(-c2nc(NC3CCNCC3)c3ccccc3n2)c1 | x | x | x | x | -8% | x
CC(C)(Oc1ccc(Cl)cc1)C(=O)NCc1ccco1 | 7% | 1% | 7.1µM* | u | 6% | -5%
Cc1ccc(S(=O)(=O)c2nc(-c3cccs3)oc2SC(C)C)cc1 | x | x | -3% | x | x | -5%
CSCC[C@H](NC(=O)[C@H](CC(C)C)NC(=O)CNC(=O)[C@@H]1CCCN1C(=O)[C@H](Cc1ccccc1)NC(=O)[C@H](Cc1ccccc1)NC(=O)[C@H](CC(=O)O)NC(=O)[C@H](Cc1cnc[nH]1)NC(=O)[C@H](CCSC)NC(=O)[C@@H](N)CC(=O)O)C(N)=O | x | x | x | x | 0% | x
Cc1cccc(/C(N)=N/OC(=O)c2ccc(Cl)cc2Cl)c1 | -15% | 7.9µM* | -7% | -26% | 0% | u
C=CC1=C(C(=O)O)N2C(=O)[C@@H](NC(=O)/C(=N\O)c3csc(N)n3)[C@H]2SC1 (stereo in doubt) | -7%[18.4 µM] | x | x | x | x | -9%
CCOc1cc(CNc2ccccc2SC)ccc1O | x | -8% | 8.9µM* | 2% | u | x
CC(C)c1nc(Cl)c(C#N)c2c1CSC(C)(C)C2 | -12% | -2% | -2% | -21% | 7% | 1%
O=C(N/N=C/c1c(Cl)cccc1Cl)c1cccc(F)c1 | -10% | 5% | 35µM* | -6% | 4% | -16%
O=S(=O)(c1ccc(Br)cc1)c1nc(-c2ccco2)oc1NCC1CCCO1 (stereo not drawn) | 14% | 5% | 20µM* | x | -6% | 4%
Cc1ccc2[nH]c(=O)c(C(c3nnnn3Cc3ccccc3)N3CCc4ccccc43)cc2c1 (stereo not drawn) | 7% | 11% | 20µM* | 9% | u | -24%
Cc1cc(O)c(C(=O)/C=C/c2ccc(Cl)cc2)c(=O)o1 | 1% | 4% | 25µM* | 14% | -8% | 6%
CCOC(=O)c1c(C)[nH]c(/C(C)=N/O)c1C | -17% | -5% | -10% | -16% | 2% | 3%
SMILES | RE007 growth inh | LmPK inhibitor | Sm TGR inh | NS1 function inh | Giardia FBPA inh | Tb PYK inh
O=C(c1nnsc1S(=O)c1ccc(Cl)cc1)N1CCOCC1 (stereo not drawn) | u | 2% | 2.5µM* | x | 2% | -9%
CCc1ccc(S(=O)(=O)c2cn(CC)c3cc(N4CCOCC4)c(F)cc3c2=O)cc1 | x | x | -1% | x | x | -2%
COC(=O)c1c(N2C(=O)CC(Sc3ncccc3C(=O)O)C2=O)sc(C)c1C (stereo not drawn) | 2% | 1% | 20µM* | 16% | 15% | -13%
Cc1ccc(CN(C)C(=O)c2ccccc2NC(=O)c2ccccc2)o1 | -7% | x | 40µM* | x | x | 1%
O=C(N/N=C/c1ccc(-c2cccc(C(F)(F)F)c2)o1)c1cccc(F)c1 | -26% | 4% | -20% | 6% | 9% | -3%
CCCN1C(=O)C(NC(C)=O)c2ccccc21 (stereo not drawn) | -13% | 4% | 6% | 8% | 1% | -12%
CC(=O)Nc1ccc(NC(=S)NC(=O)c2cc3ccccc3o2)cc1 | 8% | 2% | -3% | 8% | -5% | -5%
CC(=O)Nc1ccc(N/C=C2/CCCC2=O)cc1 | -30% | 2% | u | -5% | -12% | 2%
COc1cccc(N2CCN(c3nc4ccc(C(=O)c5ccccc5)cc4n4c(C)nnc34)CC2)c1 | x | x | 10% | x | x | 6%[15.4 µM]
COC(=O)c1[nH]c(C)c(/C(O)=C2\C(=O)C(=O)N(CCN(C)C)C2c2ccco2)c1C (stereo not drawn) | -20% | 3% | u | -7% | -26% | -4%
Cc1ccc(S(=O)(=O)NCCc2cn3nc(C)c(C)nc3n2)cc1C | 2% | -2% | -8% | -1% | -11% | 0%
CCc1ccc(S(=O)(=O)NC(=S)NC2CCCCC2)cc1 | u | 1% | 13µM* | -78% | 11% | 1%
Cc1ccc(C2CC2c2n[nH]c(=S)n2-c2ccc(C)cc2)cc1 (stereo not drawn) | -9% | 11µM* | 2% | 12% | 4% | u
Cc1[nH]n(-c2ccc([N+](=O)[O-])cc2)c(=O)c1C=NCCN1CCN(C(=O)c2ccc(Br)cc2)CC1 | 7.1µM* | -25% | -1% | 0% | 6% | -6%
Cn1nccc1CNC(=O)c1c(Cl)cnn1C | x | 1% | -10% | 7% | 3% | -15%
O=C(N/C=C/c1ccco1)Nc1cccc(Cl)c1 | -8% | 7% | 45µM* | 3% | -7% | -3%
CCOC(=O)C1=C(C)N=c2s/c(=C/c3cccc([N+](=O)[O-])c3O)c(=O)n2C1c1ccc(OC)cc1OC (stereo not drawn) | 4% | -12% | 56µM* | 30% | -5% | u
N#Cc1c(/N=C/c2c(O)n(Cc3ccco3)c(=O)[nH]c2=O)sc2c1CCCC2 | -17% | 10% | 89µM* | -31% | u | u
COC(=O)c1ccc(NC(=O)N2CCN(Cc3cc(=O)n4nc(-c5ccc(C)cc5)sc4n3)CC2)cc1 | x | x | 5% | x | x | 0%
